Test results as given in PubChem BioAssay AID1508601 (ICCB-Longwood Screening Facility, Harvard Medical School, 2020).
Where “and” joins values, the source holds several entries; their conditions need not be identical. Equal values may be shown once. The whole screen tested about 5,700 compounds, of which about 85 (1%) were called active. No stated cut-off is given here; in the data, active means p53-positive nuclei above about 36% (passing the limit was not always enough); inactive means the rest. Shown is part of a subset that was picked to be rich in actives.

Tests used:
[1] = nuclear p53 accumulation, HPV+ cells – imaging, p53-positive nuclei imaging, 24 h, 48 h (AID 1508601); conditions: 24/48 h
[2] = molecular target: Cellular tumor antigen p53 (Homo sapiens) (UniProt P04637); assay: as above; conditions: 24/48 h, stronger effect = higher value
Sequence of Cellular tumor antigen p53 (Homo sapiens) (P04637 whole entry, looked up): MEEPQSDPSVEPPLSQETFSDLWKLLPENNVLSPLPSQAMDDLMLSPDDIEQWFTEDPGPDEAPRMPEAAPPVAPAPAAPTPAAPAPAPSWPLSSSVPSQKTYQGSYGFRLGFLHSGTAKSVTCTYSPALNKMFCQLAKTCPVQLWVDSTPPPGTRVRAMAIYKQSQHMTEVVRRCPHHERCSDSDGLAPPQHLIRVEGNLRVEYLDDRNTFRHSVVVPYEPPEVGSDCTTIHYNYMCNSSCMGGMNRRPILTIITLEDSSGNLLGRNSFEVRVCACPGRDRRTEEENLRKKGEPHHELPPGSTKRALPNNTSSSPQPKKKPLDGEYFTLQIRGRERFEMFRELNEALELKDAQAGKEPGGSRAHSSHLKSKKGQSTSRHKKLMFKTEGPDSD

[3] = measured here: cell number at 24 h, Library stock concentration: 10 mM
[4] = measured here: cell number at 48 h, Library stock concentration: 10 mM
[5] = Library stock concentration: 10 mM
[6] = measured here: p53 positive nuclei at 24 h, Library stock concentration: 10 mM
[7] = measured here: cell number at 24 h, Library stock concentration: 3.33 mM
[8] = measured here: cell number at 48 h, Library stock concentration: 3.33 mM
[9] = Library stock concentration: 3.33 mM
[10] = measured here: p53 positive nuclei at 24 h, Library stock concentration: 3.33 mM

With `CCOC(=O)c1sc(NC(=O)c2ccco2)c(SC#N)c1C` as the molecule, how does the nuclei count, normalised ([1]; measured here: cell number at 24 h, Library stock concentration: 500 nM) read?
Its nuclei count, normalised is 118%.

And the nuclei count, normalised ([1]; measured here: cell number at 24 h, Library stock concentration: 1.5 uM)?
Its nuclei count, normalised is 119%.

And the nuclei count, normalised ([1]; measured here: cell number at 24 h, Library stock concentration: 4.6 uM)?
Its nuclei count, normalised is 115%.

And the nuclei count, normalised ([1]; measured here: cell number at 24 h, Library stock concentration: 13.7 uM)?
The nuclei count, normalised was 107%.

What about the nuclei count, normalised ([1]; measured here: cell number at 24 h, Library stock concentration: 41 uM) of the same molecule?
The nuclei count, normalised was 124%.

And the nuclei count, normalised ([1]; measured here: cell number at 24 h, Library stock concentration: 123 uM)?
The nuclei count, normalised was 109%.

And the nuclei count, normalised ([1]; measured here: cell number at 24 h, Library stock concentration: 370 uM)?
Its nuclei count, normalised is 113%.

What about the nuclei count, normalised ([1]; measured here: cell number at 24 h, Library stock concentration: 1.111 mM) of the same molecule?
Its nuclei count, normalised is 114%.

What about the nuclei count, normalised ([1]; measured here: cell number at 24 h, Library stock concentration: 3.333 mM) of the same molecule?
The nuclei count, normalised was 103%.

What about the nuclei count, normalised [1, 3] of the same molecule?
Its nuclei count, normalised is 97.4%.

What about the nuclei count, normalised ([1]; measured here: cell number at 48 h, Library stock concentration: 500 nM) of the same molecule?
Its nuclei count, normalised is 111%.

What about the nuclei count, normalised ([1]; measured here: cell number at 48 h, Library stock concentration: 1.5 uM) of the same molecule?
The nuclei count, normalised was 109%.

What about the nuclei count, normalised ([1]; measured here: cell number at 48 h, Library stock concentration: 4.6 uM) of the same molecule?
Its nuclei count, normalised is 104%.

And the nuclei count, normalised ([1]; measured here: cell number at 48 h, Library stock concentration: 13.7 uM)?
The nuclei count, normalised was 103%.

What about the nuclei count, normalised ([1]; measured here: cell number at 48 h, Library stock concentration: 41 uM) of the same molecule?
Its nuclei count, normalised is 110%.

What about the nuclei count, normalised ([1]; measured here: cell number at 48 h, Library stock concentration: 123 uM) of the same molecule?
Its nuclei count, normalised is 106%.

And the nuclei count, normalised ([1]; measured here: cell number at 48 h, Library stock concentration: 370 uM)?
The nuclei count, normalised was 110%.

And the nuclei count, normalised ([1]; measured here: cell number at 48 h, Library stock concentration: 1.111 mM)?
The nuclei count, normalised was 112%.

And the nuclei count, normalised ([1]; measured here: cell number at 48 h, Library stock concentration: 3.333 mM)?
Its nuclei count, normalised is 106%.

And the nuclei count, normalised [1, 4]?
The nuclei count, normalised was 101%.

And the p53-positive nuclei, normalised ([2]; Library stock concentration: 500 nM)?
Its p53-positive nuclei, normalised is 0.102% (inactive).

What about the p53-positive nuclei, normalised ([2]; Library stock concentration: 1.5 uM) of the same molecule?
Its p53-positive nuclei, normalised is -0.24% (inactive).

And the p53-positive nuclei, normalised ([2]; Library stock concentration: 4.6 uM)?
The p53-positive nuclei, normalised was -0.158% (inactive).

What about the p53-positive nuclei, normalised ([2]; Library stock concentration: 13.7 uM) of the same molecule?
The p53-positive nuclei, normalised was -0.0345% (inactive).

What about the p53-positive nuclei, normalised ([2]; Library stock concentration: 41 uM) of the same molecule?
The p53-positive nuclei, normalised was 0.07% (inactive).

And the p53-positive nuclei, normalised ([2]; Library stock concentration: 123 uM)?
The p53-positive nuclei, normalised was 0.0394% (inactive).

What about the p53-positive nuclei, normalised ([2]; Library stock concentration: 370 uM) of the same molecule?
Its p53-positive nuclei, normalised is 0.143% (inactive).

And the p53-positive nuclei, normalised ([2]; Library stock concentration: 1.111 mM)?
The p53-positive nuclei, normalised was 0.138% (inactive).

And the p53-positive nuclei, normalised ([2]; Library stock concentration: 3.333 mM)?
Its p53-positive nuclei, normalised is 0.637% (inactive).

And the p53-positive nuclei, normalised [2, 5]?
Its p53-positive nuclei, normalised is 1.1% (inactive).

And the p53-positive nuclei, normalised ([2]; measured here: p53 positive nuclei at 24 h, Library stock concentration: 500 nM)?
The p53-positive nuclei, normalised was -0.0629%.

What about the p53-positive nuclei, normalised ([2]; measured here: p53 positive nuclei at 24 h, Library stock concentration: 1.5 uM) of the same molecule?
The p53-positive nuclei, normalised was -0.173%.

And the p53-positive nuclei, normalised ([2]; measured here: p53 positive nuclei at 24 h, Library stock concentration: 4.6 uM)?
Its p53-positive nuclei, normalised is -0.116%.

And the p53-positive nuclei, normalised ([2]; measured here: p53 positive nuclei at 24 h, Library stock concentration: 13.7 uM)?
The p53-positive nuclei, normalised was -0.111%.

And the p53-positive nuclei, normalised ([2]; measured here: p53 positive nuclei at 24 h, Library stock concentration: 41 uM)?
The p53-positive nuclei, normalised was -0.122%.

And the p53-positive nuclei, normalised ([2]; measured here: p53 positive nuclei at 24 h, Library stock concentration: 123 uM)?
Its p53-positive nuclei, normalised is 0.00346%.

And the p53-positive nuclei, normalised ([2]; measured here: p53 positive nuclei at 24 h, Library stock concentration: 370 uM)?
The p53-positive nuclei, normalised was 0.0563%.

And the p53-positive nuclei, normalised ([2]; measured here: p53 positive nuclei at 24 h, Library stock concentration: 1.111 mM)?
The p53-positive nuclei, normalised was 0.34%.

And the p53-positive nuclei, normalised ([2]; measured here: p53 positive nuclei at 24 h, Library stock concentration: 3.333 mM)?
Its p53-positive nuclei, normalised is 1.08%.

What about the p53-positive nuclei, normalised [2, 6] of the same molecule?
Its p53-positive nuclei, normalised is 2.09%.

With `COc1cc(C(=O)NS(=O)(=O)c2ccccc2C)ccc1Cc1cn(C)c2ccc(NC(=O)OC3CCCC3)cc12` as the molecule, how does the nuclei count, normalised ([1]; measured here: cell number at 24 h, Library stock concentration: 80 uM) read?
The nuclei count, normalised was 110%.

And the nuclei count, normalised ([1]; measured here: cell number at 24 h, Library stock concentration: 400 uM)?
The nuclei count, normalised was 108%.

And the nuclei count, normalised ([1]; measured here: cell number at 24 h, Library stock concentration: 2 mM)?
Its nuclei count, normalised is 113%.

And the nuclei count, normalised [1, 7]?
Its nuclei count, normalised is 103%.

And the nuclei count, normalised [1, 3]?
The nuclei count, normalised was 105%.

What about the nuclei count, normalised ([1]; measured here: cell number at 24 h, concentration not given here) of the same molecule?
The nuclei count, normalised was 89.5%.

What about the nuclei count, normalised ([1]; measured here: cell number at 48 h, Library stock concentration: 80 uM) of the same molecule?
The nuclei count, normalised was 113%.

What about the nuclei count, normalised ([1]; measured here: cell number at 48 h, Library stock concentration: 400 uM) of the same molecule?
The nuclei count, normalised was 108%.

And the nuclei count, normalised ([1]; measured here: cell number at 48 h, Library stock concentration: 2 mM)?
Its nuclei count, normalised is 111%.

And the nuclei count, normalised [1, 8]?
The nuclei count, normalised was 108%.

What about the nuclei count, normalised [1, 4] of the same molecule?
Its nuclei count, normalised is 105%.

And the nuclei count, normalised ([1]; measured here: cell number at 48 h, concentration not given here)?
Its nuclei count, normalised is 92.4%.

And the p53-positive nuclei, normalised ([2]; Library stock concentration: 80 uM)?
The p53-positive nuclei, normalised was -0.138% (inactive).

What about the p53-positive nuclei, normalised ([2]; Library stock concentration: 400 uM) of the same molecule?
The p53-positive nuclei, normalised was 0.119% (inactive).

And the p53-positive nuclei, normalised ([2]; Library stock concentration: 2 mM)?
Its p53-positive nuclei, normalised is -0.133% (inactive).

And the p53-positive nuclei, normalised [2, 9]?
The p53-positive nuclei, normalised was -0.0165% (inactive).

And the p53-positive nuclei, normalised [2, 5]?
The p53-positive nuclei, normalised was 0.0919% (inactive).

What about the p53-positive nuclei, normalised ([2]; concentration not given here) of the same molecule?
The p53-positive nuclei, normalised was -0.151% (inactive).

And the p53-positive nuclei, normalised ([2]; measured here: p53 positive nuclei at 24 h, Library stock concentration: 80 uM)?
Its p53-positive nuclei, normalised is -0.0129%.

And the p53-positive nuclei, normalised ([2]; measured here: p53 positive nuclei at 24 h, Library stock concentration: 400 uM)?
Its p53-positive nuclei, normalised is -0.0637%.

What about the p53-positive nuclei, normalised ([2]; measured here: p53 positive nuclei at 24 h, Library stock concentration: 2 mM) of the same molecule?
Its p53-positive nuclei, normalised is 0.0356%.

And the p53-positive nuclei, normalised [2, 10]?
The p53-positive nuclei, normalised was -0.167%.

And the p53-positive nuclei, normalised [2, 6]?
The p53-positive nuclei, normalised was 0.0472%.

What about the p53-positive nuclei, normalised ([2]; measured here: p53 positive nuclei at 24 h, concentration not given here) of the same molecule?
The p53-positive nuclei, normalised was 0.0267%.

Which results are given for `CN1CCc2c(c3ccccc3n2Cc2ccc(C(=O)NO)cc2)C1`?
nuclei count, normalised ([1]; measured here: cell number at 24 h, Library stock concentration: 46 uM): 117%; nuclei count, normalised ([1]; measured here: cell number at 24 h, Library stock concentration: 278 uM): 120%; nuclei count, normalised ([1]; measured here: cell number at 24 h, Library stock concentration: 1.67 mM): 115%; nuclei count, normalised [1, 7]: 110% and 92.2%; nuclei count, normalised [1, 3]: 114%; nuclei count, normalised ([1]; measured here: cell number at 48 h, Library stock concentration: 46 uM): 119%; nuclei count, normalised ([1]; measured here: cell number at 48 h, Library stock concentration: 278 uM): 116%; nuclei count, normalised ([1]; measured here: cell number at 48 h, Library stock concentration: 1.67 mM): 110%; nuclei count, normalised [1, 8]: 102% and 95.4%; nuclei count, normalised [1, 4]: 107%; p53-positive nuclei, normalised ([2]; Library stock concentration: 46 uM): -0.237% (inactive); p53-positive nuclei, normalised ([2]; Library stock concentration: 278 uM): 0.0738% (inactive); p53-positive nuclei, normalised ([2]; Library stock concentration: 1.67 mM): 0.201% (inactive); p53-positive nuclei, normalised [2, 9]: -0.139% (inactive) and -0.349% (inactive); p53-positive nuclei, normalised [2, 5]: -0.117% (inactive); p53-positive nuclei, normalised ([2]; measured here: p53 positive nuclei at 24 h, Library stock concentration: 46 uM): -0.158%; p53-positive nuclei, normalised ([2]; measured here: p53 positive nuclei at 24 h, Library stock concentration: 278 uM): -0.207%; p53-positive nuclei, normalised ([2]; measured here: p53 positive nuclei at 24 h, Library stock concentration: 1.67 mM): -0.0538%; p53-positive nuclei, normalised [2, 10]: -0.314% and -0.356%; p53-positive nuclei, normalised [2, 6]: -0.152%
